Three molecules from PubChem BioAssay (EPA / NIEHS) can be followed below.

Read-out in test [1]: Protein phosphatase 2A (PPP2R4), PTPA (gene 5524)
The test can be described thus: LTEA_HepaRG_PPP2R4: Life Technologies and Expression Analysis (LTEA) Assay for Protein phosphatase 2A (PPP2R4) using HepaRG (AID 2283522). As to conditions: mRNA level, 48 h; actives raise or lower the signal. In short, it runs like this: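 Expression was quantified by Fluidigm qRT-PCR normalised to three housekeeping genes after 48 h treatment. Human HepaRG cells received an 8-point series from 100 µM downward by half-logs, in duplicate with 0.5% DMSO vehicle and 1 mM phenobarbital as induction control.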

Read-out in test [2]: solute carrier (SLC22A1), SLC22A1 (gene 6580)
The test can be described thus: LTEA_HepaRG_SLC22A1: Life Technologies and Expression Analysis (LTEA) Assay for solute carrier (SLC22A1) using HepaRG (AID 2283524).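 As to AC50: differentiated human HepaRG liver cells in serum-free induction medium.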 The settings on record: mRNA level, 48 h; actives raise or lower the signal. In short, it runs like this:
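qRT-PCR readout (TaqMan, Fluidigm arrays) of SLC22A1 transcript, normalized to three housekeeping genes; bidirectional curve fit relative to 0.5% DMSO vehicle. Differentiated human HepaRG cells, 48 h chemical exposure, top concentration 100 uM, half-log steps, eight points.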

Read-out in test [3]: Pyruvate Dehydrogenase Kinase 4 (PDK4), PDK4 (gene 5166)
The test can be described thus: LTEA_HepaRG_PDK4: Life Technologies and Expression Analysis (LTEA) Assay for Pyruvate Dehydrogenase Kinase 4 (PDK4) using HepaRG (AID 2283525). As to conditions: mRNA level, 48 h; actives raise or lower the signal. The method, boiled down: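 HepaRG (human liver line), 48 h chemical exposure, 8-pt half-log CRC top 100 uM, 0.5% DMSO vehicle, duplicates. Readout: TaqMan qRT-PCR of PDK4 mRNA, housekeeping-normalized; gain/loss fit relative to DMSO baseline.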

Read-out in test [4]: NAD(P)H dehydrogenase [quinone] 1 (NQO1), NQO1 (gene 1728)
The test can be described thus: LTEA_HepaRG_NQO1: Life Technologies and Expression Analysis (LTEA) Assay for NAD(P)H dehydrogenase [quinone] 1 (NQO1) using HepaRG (AID 2283526). The settings on record: mRNA level, 48 h; actives raise or lower the signal. The method, boiled down: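 NQO1 transcript induction or loss measured by TaqMan qRT-PCR, referenced to three housekeeping genes and fitted bidirectionally against 0.5% DMSO. HepaRG cultures exposed 48 h, duplicate, eight-point half-log series, top 100 uM.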

Read-out in test [5]: Nuclear factor erythroid 2-related factor 2 (Homo sapiens) (UniProt Q16236)
As to the kind of experiment: LTEA_HepaRG_NFE2L2: Life Technologies and Expression Analysis (LTEA) Assay for Nuclear factor erythroid 2-related factor 2 (NFE2L2) Transcription Factor using HepaRG (AID 2283527).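 Also: TaqMan qRT-PCR transcript level normalised to ACTB GAPDH and POLR2A housekeeping genes.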 The settings on record: mRNA level, 48 h; actives raise or lower the signal. In short, it runs like this:
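HepaRG, 48 h dosing, 8-pt half-log series from 100 uM in 0.5% DMSO, duplicates. Read-out: NFE2L2 mRNA by qRT-PCR (ACTB/GAPDH/POLR2A normalization). Bidirectional curve fit vs DMSO baseline.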

Read-out in test [6]: succinate dehydrogenase complex iron sulfur subunit B (SDHB), SDHB (gene 6390)
The test can be described thus: LTEA_HepaRG_SDHB: Life Technologies and Expression Analysis (LTEA) Assay for succinate dehydrogenase complex iron sulfur subunit B (SDHB) using HepaRG (AID 2283528). The settings on record: mRNA level, 48 h; actives raise or lower the signal. In short, it runs like this: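 HepaRG cells (~100,000/well, plated 48 h) exposed in duplicate for 48 h in serum-free induction medium to 8-point half-log series from 100 uM in 0.5% DMSO; mRNA by qRT-PCR normalised to ACTB, GAPDH, POLR2A; bidirectional fit versus DMSO.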

Read-out in test [7]: Signal transducer and activator of transcription 3 (Homo sapiens) (UniProt P40763)
As to the kind of experiment: LTEA_HepaRG_STAT3: Life Technologies and Expression Analysis (LTEA) Assay for Signal transducer and activator of transcription (STAT3) using HepaRG (AID 2283529). The settings on record: mRNA level, 48 h; actives raise or lower the signal. The method, boiled down:
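HepaRG, 48 h exposure, 8-pt half-log series (top 100 uM), 0.5% DMSO vehicle, duplicates. Readout: STAT3 transcript by Fluidigm qRT-PCR, housekeeping-normalized; bidirectional fit vs DMSO baseline.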

Read-out in test [8]: solute carrier (SLCO1B1), SLCO1B1 (gene 10599)
As to the kind of experiment: LTEA_HepaRG_SLCO1B1: Life Technologies and Expression Analysis (LTEA) Assay for solute carrier (SLCO1B1) using HepaRG (AID 2283530). The settings on record: mRNA level, 48 h; actives raise or lower the signal. In short, it runs like this:
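HepaRG, serum-free induction medium, 48 h dosing, 8-pt half-log from 100 uM, 0.5% DMSO vehicle, duplicates. Readout: SLCO1B1 mRNA, qRT-PCR, ACTB/GAPDH/POLR2A normalization; up or down fit vs DMSO.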

Read-out in test [9]: Transforming Growth Factor (TGFA), TGFA (gene 7039)
As to the kind of experiment: LTEA_HepaRG_TGFA: Life Technologies and Expression Analysis (LTEA) Assay for Transforming Growth Factor (TGFA) using HepaRG (AID 2283532). As to conditions: mRNA level, 48 h; actives raise or lower the signal. The method, boiled down:
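qRT-PCR read-out of TGFA transcript, normalized to three housekeeping genes, fitted bidirectionally against 0.5% DMSO baseline. Human HepaRG cultures received chemicals for 48 h at eight half-log concentrations, top 100 uM.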

Read-out in test [10]: Transforming Growth Factor (TGFB1), TGFB1 (gene 7040)
The test can be described thus: LTEA_HepaRG_TGFB1: Life Technologies and Expression Analysis (LTEA) Assay for Transforming Growth Factor (TGFB1) Transporter using HepaRG (AID 2283533). The settings on record: mRNA level, 48 h; actives raise or lower the signal. In short, it runs like this: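 HepaRG, 48 h post-plating, switched to serum-free induction medium; chemicals 100 uM top, half-log, 8 pts, 0.5% DMSO, dup; 48 h exposure; RNA → Fluidigm TaqMan qRT-PCR; norm ACTB/GAPDH/POLR2A; bidirectional fit vs DMSO.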

Read-out in a further test: TIMP1, TIMP1 (gene 7076)
The test can be described thus: LTEA_HepaRG_TIMP1: Life Technologies and Expression Analysis (LTEA) Assay for TIMP1 using HepaRG (AID 2283534). The settings on record: mRNA level, 48 h; actives raise or lower the signal. The method, boiled down: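 Readout is TIMP1 mRNA level measured by qRT-PCR and normalized to three housekeeping genes. Human HepaRG cells were treated for 48 h in duplicate at eight concentrations up to 100 uM (0.5% DMSO); gain or loss fitted against DMSO.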

Read-out in test [11]: Tumor necrosis factor receptor 1 (TNFRSF1A), TNFRSF1A (gene 7132)
The test can be described thus: LTEA_HepaRG_TNFRSF1A: Life Technologies and Expression Analysis (LTEA) Assay for Tumor necrosis factor receptor 1 (TNFRSF1A) using HepaRG (AID 2283535). As to conditions: mRNA level, 48 h; actives raise or lower the signal. The method, boiled down: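 Read-out is TNFRSF1A transcript level by TaqMan qRT-PCR, normalized to three housekeeping genes, scored as gain or loss of signal versus 0.5% DMSO. Human HepaRG cells received test chemicals for 48 h at up to 100 uM (half-log series).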

Read-out in test [12]: Cellular tumor antigen p53 (Homo sapiens) (UniProt P04637)
As to the kind of experiment: LTEA_HepaRG_TP53: Life Technologies and Expression Analysis (LTEA) Assay for Tumor Protein P53 (TP53) using HepaRG (AID 2283537). The settings on record: mRNA level, 48 h; actives raise or lower the signal. In short, it runs like this: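 Differentiated HepaRG cells in serum-free induction medium exposed 48 h in duplicate to 8 half-log concentrations, top 100 uM, 0.5% DMSO. TP53 mRNA by TaqMan qRT-PCR (Fluidigm), normalized to ACTB, GAPDH, POLR2A; fitted bidirectionally versus DMSO.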

Read-out in test [13]: UDP glucuronosyltransferase (UGT1A1), UGT1A1 (gene 54658)
The test can be described thus: LTEA_HepaRG_UGT1A1: Life Technologies and Expression Analysis (LTEA) Assay for UDP glucuronosyltransferase (UGT1A1) using HepaRG (AID 2283538). The settings on record: mRNA level, 48 h; actives raise or lower the signal. In short, it runs like this: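 UGT1A1 transcript level, measured by qRT-PCR with three housekeeping genes for normalization, after 48 h treatment of human HepaRG cells (0.5% DMSO, duplicates, up to 100 uM, half-log steps, 8 points). Curves fit both directions against DMSO baseline.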

The nature of test [14]: LTEA_HepaRG_LDH_cytotoxicity: Cytotoxicity Assessment in the Life Technologies and Expression Analysis (LTEA) Assay (AID 2283563; active = hit-call score of the fitted dose curve at least 0.9, where 1 is the maximum). In short, it runs like this:
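Cells were thawed and plated for 48 h. Medium was then replaced with serum-free induction medium. Chemicals (8 half-log points, maximum 100 uM, 0.5% DMSO) were added in duplicate for 48 h, after which spent medium was assayed for LDH.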

Read-out in test [15]: Thyroid Hormone Responsive (THRSP), THRSP (gene 7069)
As to the kind of experiment: LTEA_HepaRG_THRSP: Life Technologies and Expression Analysis (LTEA) Assay for Thyroid Hormone Responsive (THRSP) using HepaRG (AID 2283536). The settings on record: mRNA level, 48 h; actives raise or lower the signal. In short, it runs like this:
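qRT-PCR read-out (Fluidigm TaqMan), housekeeping-normalized (ACTB/GAPDH/POLR2A). HepaRG, 48 h chemical exposure, 8-pt half-log series from 100 uM in 0.5% DMSO, duplicates. Bidirectional curve fit vs 0.5% DMSO baseline.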

Read-out in test [16]: UDP glucuronosyltransferase (UGT1A6), UGT1A6 (gene 54578)
As to the kind of experiment: LTEA_HepaRG_UGT1A6: Life Technologies and Expression Analysis (LTEA) Assay for UDP glucuronosyltransferase (UGT1A6) using HepaRG (AID 2283539). As to conditions: mRNA level, 48 h; actives raise or lower the signal. In short, it runs like this: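 HepaRG, 48 h post-plating switch to serum-free induction medium; chemical 48 h, 100 uM top, half-log x8, duplicate, 0.5% DMSO. Phenobarbital 1mM induction control. UGT1A6 mRNA by TaqMan qRT-PCR; gain/loss fit vs DMSO.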

Each structure is given as a SMILES string. “And” between values parts separate entries of the source, which are not always exact repeats. Equal values may be shown once. The source holds several records for some structures; these can differ, active in one and inactive in another. The source made the active and inactive calls. The calls were made as follows, unless noted: active = hit-call score of the fitted dose curve at least 0.9, where 1 is the maximum; inactive = score below 0.9.

Nuclear factor erythroid 2-related factor 2 (Homo sapiens), sequence (Q16236 whole entry, looked up): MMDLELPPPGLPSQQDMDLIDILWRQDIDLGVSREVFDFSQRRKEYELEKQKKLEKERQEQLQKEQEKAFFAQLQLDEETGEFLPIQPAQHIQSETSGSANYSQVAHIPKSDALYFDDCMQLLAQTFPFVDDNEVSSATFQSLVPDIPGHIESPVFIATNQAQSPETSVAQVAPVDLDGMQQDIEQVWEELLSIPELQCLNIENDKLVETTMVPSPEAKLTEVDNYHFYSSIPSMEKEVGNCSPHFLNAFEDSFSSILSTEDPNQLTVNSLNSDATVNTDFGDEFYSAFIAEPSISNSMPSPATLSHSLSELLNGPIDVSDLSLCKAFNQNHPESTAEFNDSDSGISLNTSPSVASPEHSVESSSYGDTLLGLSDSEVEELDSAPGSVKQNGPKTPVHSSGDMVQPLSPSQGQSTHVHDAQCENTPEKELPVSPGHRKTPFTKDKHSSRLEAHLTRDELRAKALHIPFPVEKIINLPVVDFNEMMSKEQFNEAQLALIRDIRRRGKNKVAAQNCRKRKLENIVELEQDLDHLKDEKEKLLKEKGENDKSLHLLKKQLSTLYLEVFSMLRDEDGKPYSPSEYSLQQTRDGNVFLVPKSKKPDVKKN
Signal transducer and activator of transcription 3 (Homo sapiens), sequence (P40763 whole entry, looked up): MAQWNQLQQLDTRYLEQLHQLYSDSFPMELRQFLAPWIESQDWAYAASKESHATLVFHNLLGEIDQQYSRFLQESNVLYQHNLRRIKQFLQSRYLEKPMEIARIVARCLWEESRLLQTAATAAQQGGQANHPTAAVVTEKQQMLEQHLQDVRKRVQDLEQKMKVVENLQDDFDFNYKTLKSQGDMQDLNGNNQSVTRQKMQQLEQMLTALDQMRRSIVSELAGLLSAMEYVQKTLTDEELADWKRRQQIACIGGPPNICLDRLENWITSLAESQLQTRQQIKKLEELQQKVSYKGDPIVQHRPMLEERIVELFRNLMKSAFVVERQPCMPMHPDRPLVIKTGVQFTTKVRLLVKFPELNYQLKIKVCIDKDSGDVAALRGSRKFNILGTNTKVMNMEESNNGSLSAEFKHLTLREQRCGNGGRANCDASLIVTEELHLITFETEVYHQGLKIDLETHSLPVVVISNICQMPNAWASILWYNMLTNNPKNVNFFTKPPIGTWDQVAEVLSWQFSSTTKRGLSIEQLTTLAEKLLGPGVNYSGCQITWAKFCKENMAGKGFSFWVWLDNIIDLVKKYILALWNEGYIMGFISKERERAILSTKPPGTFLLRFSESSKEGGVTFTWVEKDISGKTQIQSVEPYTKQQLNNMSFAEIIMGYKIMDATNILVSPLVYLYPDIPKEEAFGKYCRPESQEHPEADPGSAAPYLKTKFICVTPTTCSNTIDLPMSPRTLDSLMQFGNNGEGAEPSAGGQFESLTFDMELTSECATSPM
Cellular tumor antigen p53 (Homo sapiens), sequence (P04637 whole entry, looked up): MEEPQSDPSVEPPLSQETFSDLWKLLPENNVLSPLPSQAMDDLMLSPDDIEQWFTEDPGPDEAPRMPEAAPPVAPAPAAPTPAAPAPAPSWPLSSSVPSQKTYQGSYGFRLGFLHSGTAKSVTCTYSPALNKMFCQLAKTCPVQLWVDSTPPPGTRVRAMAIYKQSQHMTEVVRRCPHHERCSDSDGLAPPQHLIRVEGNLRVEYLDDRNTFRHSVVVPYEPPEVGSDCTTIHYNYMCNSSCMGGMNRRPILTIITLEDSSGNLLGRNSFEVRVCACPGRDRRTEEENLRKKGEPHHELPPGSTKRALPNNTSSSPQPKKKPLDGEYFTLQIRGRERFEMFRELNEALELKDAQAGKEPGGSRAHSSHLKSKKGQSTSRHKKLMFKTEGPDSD

Consider `CC(C)N(C(=O)COc1nnc(C(F)(F)F)s1)c1ccc(F)cc1`, for which the concentration at half-maximal activity (AC50) (as a rule, the concentration at which the activity in the assay is half-maximal) is 31.4 µM (active) in test [1] and 39.5 µM (active) in [2]. The result in test [3], in test [4], in test [5], in [6], in [7] and in [8] was inactive. Moreover, the outcome in [9] was “inactive”; in test [10], “inactive”; with TIMP1, TIMP1 (gene 7076) it was “inactive”; in [11], “inactive”; in [12] it was “inactive”; in test [13], “inactive”. Also, the molecule was called inactive in test [14].
With `OCCOc1ccccc1`, the molecule was called inactive in test [1], in test [2], in test [3], in [4], in [5] and in test [6]. Also, the outcome in test [7] is “inactive”; in test [8], “inactive”; in test [9], “inactive”; in test [10], “inactive”; with TIMP1, TIMP1 (gene 7076), “inactive”; in test [15], “inactive”. The call in [12], in test [13], in [16] and in test [14] was inactive.
Turning to `O=C(O)C(F)(F)C(F)(F)C(F)(F)C(F)(F)C(F)(F)C(F)(F)C(F)(F)F`, the outcome in test [1], in [2], in test [4], in test [5], in [6] and in [7] was inactive. The outcome in [8] is “inactive”; in test [9], “inactive”; in [10], “inactive”; with TIMP1, TIMP1 (gene 7076), “inactive”; in [15] it was “inactive”; in test [12] it was “inactive”. In addition, in test [14], the molecule was called inactive. The AC50 is 26.9 µM (active) and 21.7 µM (active) in test [3]; 26.1 µM (active) in [15]; 12.3 µM (active) in test [12]; 3.11 µM (active) and 7.73 µM (active) in test [13].
